Drawing on PubChem BioAssay AID1376 (SRMLSC, 2008), this text covers inhibition for 92 compounds.

Out of some 220,000 compounds screened, about 530 (0.24%) were called active. The full list was thinned out, with actives kept by preference. Entries with a potency or affinity are not part of this list. Values without a mark were called inactive. Cut-off read from the data, not from the text of the source: active = inhibition above about 13%; inconclusive = no clear call, values can overlap the other calls; inactive = below that.

For the experiment, the target named is Bifunctional protein GlmU (Mycobacterium tuberculosis (strain ATCC 25618 / H37Rv)) (UniProt P9WMN3). Briefly: inhibition of mycobacterial GlmU enzyme – biochemical, glucosamine-1-phosphate acetyltransferase (AID 1376).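 Note: 0% = complete reaction with vehicle and 100% = reaction without substrate.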 Particulars: M. tuberculosis GlmU acetyltransferase enzyme assay; hits give high values;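 tested at 30 µM in the primary screen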.
Sequence of Bifunctional protein GlmU (Mycobacterium tuberculosis (strain ATCC 25618 / H37Rv)) (P9WMN3 whole entry, looked up): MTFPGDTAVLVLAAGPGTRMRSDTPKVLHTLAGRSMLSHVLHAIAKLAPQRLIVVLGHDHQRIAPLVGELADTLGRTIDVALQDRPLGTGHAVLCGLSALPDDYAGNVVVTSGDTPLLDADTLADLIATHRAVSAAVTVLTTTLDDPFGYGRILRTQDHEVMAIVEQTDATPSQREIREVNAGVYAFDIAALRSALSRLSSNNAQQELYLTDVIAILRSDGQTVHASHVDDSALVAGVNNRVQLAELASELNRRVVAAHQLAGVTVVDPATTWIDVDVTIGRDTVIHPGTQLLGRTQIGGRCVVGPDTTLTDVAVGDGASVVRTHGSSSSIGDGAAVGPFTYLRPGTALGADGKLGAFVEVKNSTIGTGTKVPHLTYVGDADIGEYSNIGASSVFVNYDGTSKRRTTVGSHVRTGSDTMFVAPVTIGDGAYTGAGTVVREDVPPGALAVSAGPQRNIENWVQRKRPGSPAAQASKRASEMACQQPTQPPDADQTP
As usually defined, the inhibition is the drop in the measured response relative to a control, in per cent. In the case of `COc1cc2c(cc1OC)C(SC)=NC(C)(C)C2`, the inhibition is 8.72%.
As to `C=C(C)CNC(=S)N/N=C/c1ccc([N+](=O)[O-])cc1`, the inhibition was 3.43%.
In the case of `Cc1ccc(-n2c(C)nc3c(cnn3-c3ccc(F)cc3)c2=O)cc1C` it was -3.89%; in that of `COc1ccc(-c2ccc(-c3noc(-c4cccc(OC)c4)n3)c(OC)n2)cc1`, 14% (active).
`N/C(=N\O)c1ccc(NC(=O)c2cccs2)cc1`: the inhibition is 4.24%.
In the case of `O=C(Nc1cccc(-c2csc(Nc3ccc(Cl)cc3)n2)c1)c1cccc(C(F)(F)F)c1` it was 0.14%; in that of `Cn1cccc1/C=C1\C(=O)NC(=O)N(Cc2ccccc2)C1=O`, 13.2% (active); in that of `CC[n+]1c(/C=C/c2ccc(N(C)C)cc2)ccc2ccccc21`, 2.12%.
In the case of `OCCC1CN(Cc2cccn2-c2nccs2)CCN1C1CCCCC1` (configuration not stated) it was -4.98%; in that of `CN(C)C(=S)NC(C)(C)C`, 1.31%; in that of `Cc1cc(C)cc(NC(=S)NC(=O)CCN2C(=O)c3ccccc3C2=O)c1`, 13.3% (active).
On to `Cc1ccc(O)c(CO)n1`, for which the inhibition is 15% (active).
Take `CCOC(=O)CC(=O)CSc1nc(-c2cccnc2)ccc1C#N`: the inhibition is 2.76%.
The same measure for `Cc1ccc(C)c(Cn2nnc3c(=O)[nH]c(C(=O)NCC4CCCO4)nc32)c1` (configuration not stated): 0.99%.
As for `CCO/C(C)=C1/SC(=S)NC1=O`, the inhibition was -6.59%.
`COC(=O)c1ccccc1NC(=O)CCS(=O)(=O)c1ccc(Br)s1`: the inhibition was 6.53%.
With `CN(Cc1cnn(C)c1)S(=O)(=O)c1cccc([N+](=O)[O-])c1`, the inhibition was 2.06%.
Turning to `COC(=O)c1oc2c(c1C)C1(CCC2)SCCS1`, the inhibition is -1.66%.
Turning to `Cc1cccc(Cn2c(N3CCc4ccccc4C3)nc3c2c(=O)[nH]c(=O)n3C)c1`, the inhibition is 2.16%.
With `CCOc1cc(C2C(C(=O)OC)=C(C)N=C3SC(C)C(=O)N32)ccc1OC(C)=O` (configuration not stated), the inhibition was -1.96%.
On to `O=C(Nc1ccc(N2CCOCC2)cc1)Nc1ccc2nc(-c3ccco3)c(-c3ccco3)nc2c1`, for which the inhibition was -3.2%.
For `Cc1cc(C)n(-c2ccc(C(=O)OCC(=O)Nc3ccc(S(=O)(=O)N4CCCCC4)cc3)cc2)n1`, the inhibition was 0.24%.
As to `C/C(=C\c1ccccc1)CN1CCN(c2ccccc2)CC1`, the inhibition is 2.64%.
For `Cc1cc(/C=N/NC(=O)c2cccc(F)c2)c(C)n1-c1ccccc1`, the inhibition is 0.73%.
In the case of `CCn1ncc(NC(=S)Nc2ccc3c(c2)OCO3)c1C(N)=O`, the inhibition was -0.08%.
In the case of `COC(=O)c1[nH]nc(C(=O)OC(C)(C)C)c1-c1ccccc1` it was 13.6% (active); in that of `COC(=O)c1ccc(OCC(=O)c2ccccc2)cc1`, 2.96%.
The same measure for `Cn1c(SCC(=O)O)nnc1-c1ccc2ncccc2c1`: -1.41%; for `COc1ccc(C(=O)Nc2cccc(OC)c2)cc1`: 6.57%; for `CCC(C)C1=CC(=Nc2c(C)n(C)n(-c3ccccc3)c2=O)C=C(C(C)CC)C1=O` (configuration not stated): -5.03%.
Turning to `O=[N+]([O-])c1cc(/C=N\Nc2nc(-c3ccccc3)cs2)ccc1O`, the inhibition is 7.14%.
The same measure for `O=[N+]([O-])c1cccc(CSc2cccc[n+]2[O-])c1`: 6.55%; for `CCOC(=O)N1CCN(CC(=O)N2c3ccccc3CCc3ccccc32)CC1`: -2.37%; for `COc1ccc(S(=O)(=O)NNC(=O)c2csc(-n3nc(C)cc3C(F)(F)F)n2)cc1OC`: 2.2%.
With `C(=N\Nc1ncnc2ccccc12)/c1ccccc1`, the inhibition is 4.18%.
In the case of `Cc1cccc(NC(=O)CN2C(=O)S/C(=C\c3ccc(O)c([N+](=O)[O-])c3)C2=O)c1` it was 3.95%.
Turning to `O=C(O)c1cccc(N/N=C/c2ccc(-c3ccccc3)cc2)c1`, the inhibition is -0.74%.
The same measure for `Clc1nssc1=Nc1ccc(Br)cc1`: 18%; for `Nc1nonc1C(=O)N/N=C/c1ccc(-c2ccc(Cl)c(C(=O)O)c2)o1`: 5.31%.
In the case of `O=C1NC(CCc2ccccc2)C(=O)N1Cc1ccccc1Cl` (configuration not stated) it was -2.29%.
Take `CN(Cc1ccncc1)C1CC(=O)N(c2ccc(F)cc2)C1=O` (configuration not stated): the inhibition is 5.02%.
Regarding `Cc1cccc(N=Nc2cnc(N)s2)c1`, the inhibition is 4.97%.
As to `Cc1ccccc1NS(=O)(=O)c1ccc2[nH]cc(C(=O)N(C)Cc3ccco3)c(=O)c2c1`, the inhibition is 29.4% (active).
The same measure for `CC1CCc2ccc(F)cc2N1S(=O)(=O)c1cccs1` (configuration not stated): 3.23%; for `CCCCN(CCCC)CCNC(=O)CNC(=O)c1cccs1`: 2.63%; for `Cc1ccc(-n2c(C)cc(C(=O)CSc3n[nH]c(N)n3)c2C)cc1`: -7.08%.
Turning to `O=C(O)c1ccc(N=Nc2c(O)[nH]c3cc(Cl)ccc23)cc1`, the inhibition was 11%.
In the case of `Cc1cc2ccccc2c(=O)n1CC(=O)NCC(=O)N1CCN(c2ccccc2F)CC1`, the inhibition is -1.95%.
As for `COc1ccc(NC(=O)CN2CCN(CC(=O)Nc3ccccc3F)CC2)cc1OC`, the inhibition is -7.08%.
Turning to `CC1=C(C#N)c2nc(N)c(C#N)c(C)c2/C1=C\c1ccc(C)cc1`, the inhibition was 2.53%.
The same measure for `CC(C)CCN1CCN(CC(c2ccccc2)c2ccccc2)CC1CCO` (configuration not stated): 14% (active); for `COc1ccc(OC)c(-c2c3cc(O)c(=O)cc-3oc3cc(O)c(O)cc23)c1`: 14.7% (active); for `Nc1ccc(C(=O)O)cc1[N+](=O)[O-]`: -10.2%.
For the compound `Cc1noc(C)c1COC(=O)CCOc1ccccc1`, the inhibition was 13.2% (active).
In the case of `CN(NC(=O)Nc1ccccc1)c1cnn(C)c(=O)c1Cl`, the inhibition was 4.46%.
The same measure for `CC(=O)c1cccc(NC(=O)C2CCCC2)c1`: 1.98%; for `COc1ccc(Cl)cc1NC(=O)NC(C)c1ccncc1` (configuration not stated): 13% (active); for `O=[N+]([O-])c1ccc(O)c(/C=N/Nc2nc3ccccc3[nH]2)c1`: 2.26%.
In the case of `CC[N+](CC)(CC)CCCOC(=O)C(O)(c1ccccc1)C1CCCCC1` (configuration not stated) it was -1.3%; in that of `O=C1CC(=O)c2c1cccc2[N+](=O)[O-]`, 17% (active).
The same measure for `O=S1(=O)c2ccccc2N=NN1Cc1ccc(Cl)cc1`: 8.76%; for `C#CCNC(=O)C1CCN(c2cc(C)nc(-c3ccccc3)n2)CC1`: -1.53%; for `O=C(COc1cccnc1[N+](=O)[O-])Nc1ccc2c(c1)OC(F)(F)O2`: 3.24%.
For the compound `COc1ccc(-n2c(SCC(=O)NCCCN3CCCC3=O)nnc2C(C)N2CCCCC2)cc1` (configuration not stated), the inhibition is -0.73%.
Consider `O=C(Nc1cccc(C(F)(F)F)c1)N1CCN(C(=O)Nc2cccc(C(F)(F)F)c2)CC1`, for which the inhibition was -0.83%.
Turning to `O=C(O)C1Nc2ccc(OC(F)(F)F)cc2C2C=CCC12` (configuration not stated), the inhibition was 13.1% (active).
Consider `Cc1cc(SCC(=O)N(C)CC(=O)Nc2ccc(F)cc2)nc2ccccc12`, for which the inhibition was 13.3% (active).
Turning to `Cc1n[nH]c(=O)nc1N/N=C/c1ccc(O)c([N+](=O)[O-])c1`, the inhibition is 5.79%.
Turning to `Cc1ccccc1NC(=O)Cn1nc(-c2ccccc2)nc1-c1ccccc1`, the inhibition is 1.21%.
Consider `COc1cccc2c1OC1(C)CC2NC(=O)N1` (configuration not stated), for which the inhibition is 7.2%.
For the compound `Cc1cc(/C=C2\C(=O)NC(=O)N(Cc3ccccc3Cl)C2=O)c(C)n1-c1ccc(C(=O)O)cc1`, the inhibition is -0.15%.
Take `COc1ccccc1CNC(=O)CCS(=O)(=O)c1ccc2c(c1)CCCN2C(C)=O`: the inhibition was 15.2% (active).
With `O=C(c1ccccc1F)N1CCN(c2ccc([N+](=O)[O-])c(NCc3cccnc3)c2)CC1`, the inhibition was 4.22%.
In the case of `Cc1[nH]c2ccccc2c1C(=O)COC(=O)CCS(=O)(=O)c1ccccc1Cl` it was 0.91%; in that of `COc1cc(/C=N/N2C(=O)CSC2=S)ccc1O`, -0.65%.
Consider `CC1=NN(c2ccc(C(=O)OC(C)C)cc2)C(=O)/C1=C\C=C\c1ccco1`, for which the inhibition was 1.04%.
The same measure for `CC1CCN(c2nncc3ccccc23)CC1`: 31.2% (active); for `COc1c(C)cc(S(=O)(=O)NC2CC(C)(C)NC(C)(C)C2)c(C)c1C`: -0.79%.
Turning to `CCc1ccc2[nH]c(=O)c(CN(CCN(CC)CC)C(=O)NC3CCCCC3)cc2c1`, the inhibition is -7.06%.
Consider `Cc1cc(C)nc(NS(=O)(=O)c2ccc(NC(=O)CSc3nc(-c4ccccc4)c(C#N)c(=O)[nH]3)cc2)n1`, for which the inhibition was 13.9% (active).
`CCOc1ccc(/C=C2\SC(=S)NC2=O)cc1OC`: the inhibition was 0.99%.
Turning to `O=C1CC(N2CCN(Cc3ccc(Cl)cc3)CC2)C(=O)N1CCc1ccccc1` (configuration not stated), the inhibition is -4.79%.
In the case of `COc1ccc2nc3sc(C(=O)NCCCN4CCc5ccccc5C4)cc3cc2c1`, the inhibition is 5.05%.
In the case of `COc1ccc(NC(=O)CCS(=O)(=O)c2ccc3c(c2)CCCN3C(C)=O)cc1` it was 0.16%; in that of `O=C1CN=C(c2ccc(F)cc2)c2oc3ccccc3c2N1`, 0.53%; in that of `O=C(Nc1cccc(N2CCCC2)c1)c1cccs1`, -6.15%.
For the compound `CN(C(=O)COc1ccccc1C(=O)NCCc1ccccc1)c1ccccc1`, the inhibition was 1.19%.
As for `COc1cc(OC)cc(C(=O)O/N=C(\N)c2ccccn2)c1`, the inhibition was -3.71%.
With `Cc1cc2c3ccccc3ncn2n1`, the inhibition is 4.82%.
On to `CC(O)CCC(=O)NNC(=S)Nc1ccccc1` (configuration not stated), for which the inhibition is 2.51%.
For the compound `Cc1ccc(-n2c(C)nc3c(cnn3-c3ccc(C)c(C)c3)c2=O)cc1C`, the inhibition was 6.8%.
Regarding `CSC1=NCCN1C(=O)c1c(-c2ccccc2Cl)noc1C`, the inhibition was -1.36%.
